The results in this text go back to the OligoGym collection.
Further: reference of the scale not given here.

The first test deals with AACS. The test is described as follows: pooled miR-30 sensor sort-seq; sequence = guide strand. Particulars: shRNA.
As to TAGGCCTTTAACCACCTGCTGC, the sensor-assay potency score (higher = more potent) was -1.19.

In the case of TTTCGATGTGTCCACAACCTCA, the sensor-assay potency score (higher = more potent) is -1.33.

Turning to TTTTCTGCATAGTTGAGCCGAC, the sensor-assay potency score (higher = more potent) is -0.296.

As for TACAGATCCAGGGTCTCGGGGT, the sensor-assay potency score (higher = more potent) was -0.361.

Turning to TCTGTCATTCTCTTTGTGCCGC, the sensor-assay potency score (higher = more potent) was 0.211.

Take TTACAGTGCACACGGGTGCGGC: the sensor-assay potency score (higher = more potent) was -0.808.

As for TTGAGGGTGCCGTCACTCCGGC, the sensor-assay potency score (higher = more potent) was -1.01.

In the case of TAGCACAGGAGGATGTCACTGC, the sensor-assay potency score (higher = more potent) was found to be 0.828.

With TTTGACGGCAACTTCCACTTTC, the sensor-assay potency score (higher = more potent) is -0.286.

In turn, TTGGAATCTTTGAAAGGTCTAT gave a sensor-assay potency score (higher = more potent) of 0.0735.

The sequence TGATTCTGCAGTAGTCGCCATG registered a sensor-assay potency score (higher = more potent) of -0.951.

On to TTGATTCTGCAGTAGTCGCCAT, for which the sensor-assay potency score (higher = more potent) was 0.104.

In another test the target is AADACL2. Described as above. Particulars: shRNA.
As to TAAACAGATGTCTTGACTCCAG, the sensor-assay potency score (higher = more potent) was -0.578.

TTTTTGGCAAGTACAATCGTAC yielded a sensor-assay potency score (higher = more potent) of -0.474.

TAAATGTACAAGTTTTAGCGAT: the sensor-assay potency score (higher = more potent) was -0.754.

TAACATACATAAGTCCATCATC yielded a sensor-assay potency score (higher = more potent) of -1.34.

For the sequence TATCTCTTATCCTAAGACCTAG, the sensor-assay potency score (higher = more potent) is -0.412.

Sequence TTCAGCATCATTCTGCACCTGT displayed a sensor-assay potency score (higher = more potent) of 0.443.

Sequence TTGTAACATACATAAGTCCATC yielded a sensor-assay potency score (higher = more potent) of -1.14.

In turn, TTGGCAAGTACAATCGTACTGG had a sensor-assay potency score (higher = more potent) of 0.407.

Regarding TTTTATTTCAGCATCATTCTGC, the sensor-assay potency score (higher = more potent) came out at 0.839.

Sequence TTTTGTAAGAATTTTTTCCAAA yielded a sensor-assay potency score (higher = more potent) of -1.07.

As to TACAACAACAGCATCAAGCGTG, the sensor-assay potency score (higher = more potent) was -0.148.

On to TAACTGAGAATCATTGGCCAAC, for which the sensor-assay potency score (higher = more potent) is -1.39.

In the next test the target is AADACL3. The test is described as above. The conditions noted are these: shRNA.
Regarding TTTCATGATGACCTCTTGCCAG, the sensor-assay potency score (higher = more potent) is -1.07.

In turn, TACAACAGTGAATTGTCCCGGA came in with a sensor-assay potency score (higher = more potent) of 0.727.

On to TATGTCATCTTCTGCAATCAGG, for which the sensor-assay potency score (higher = more potent) is -1.03.

Sequence ATCCGTGACCACAACATCGGGA had a sensor-assay potency score (higher = more potent) of 0.0942.

In turn, TTGTTGACAAACCACTGCGGCT returned a sensor-assay potency score (higher = more potent) of -1.56.

The sequence TATGCTTAGGTAACTTGCGGTA showed a sensor-assay potency score (higher = more potent) of -0.306.

For TAGCAGATGAAACTCCAGGTGA, the sensor-assay potency score (higher = more potent) was -0.205.

TTATGCTTAGGTAACTTGCGGT registered a sensor-assay potency score (higher = more potent) of 0.0464.

Turning to TAGATCAGGATCTGAGCCCGGA, the sensor-assay potency score (higher = more potent) worked out at 0.297.

For the sequence TTACTTCCAAGTAAGCAGCTTC, the sensor-assay potency score (higher = more potent) was found to be 0.308.

TTCATGATGACCTCTTGCCAGG: the sensor-assay potency score (higher = more potent) was -1.37.

The sequence TTTTCTTGTACAACAGTGAATT came in with a sensor-assay potency score (higher = more potent) of -1.64.

The target in a further test is AATK. The test is described as above. The conditions noted are these: shRNA.
Sequence TTGATGGCAGACACCTCGCCAC came in with a sensor-assay potency score (higher = more potent) of -0.828.

TTGTACTCAAAATTGAGGCCTC registered a sensor-assay potency score (higher = more potent) of 0.126.

In the case of TTGCCTTCTGATCTCAGCGGAA, the sensor-assay potency score (higher = more potent) was -0.981.
